PubChem BioAssay (NCATS)
Several values for one entry are separate records, joined by “and”; a condition that tells them apart may be missing. Equal values may be shown once. Results filed as inconclusive are left out. Unmarked numbers belong to inactive results. Activity calls are given as the source filed them. The call rests on the fitted dose curve; in most records, active means well fitted curve in the direction sought with a large enough effect; inconclusive means small, poorly fitted or top-dose-only effect, or another doubt; inactive means no such curve, though single readings can be large or run the other way.

experiment: qHTS Assay for Identifying Gametocytocidal Compounds (AID 743244);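 on max response: actives lower the fluorescent signal which means gametocytes are killed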; conditions: P. falciparum 3D7 stage III-V gametocytes, alamarBlue, 72 h; max response: active compounds read low
Summary of the method: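 Using 20,000 stage III–V 3D7 gametocytes per well, compounds were incubated 72 h under 37 °C/5% CO2. Viability was then assessed by 24 h alamarBlue reduction, measured fluorometrically at 525/598 nm.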
On the % scale 0 is the no-effect control and ±100 the full control effect; potency means the concentration at half of the fitted maximal effect.

Compared with O=[N+]([O-])c1c2ccccc2cc2ccccc12, O=[N+]([O-])c1cc([N+](=O)[O-])c2ccccc2c1 is lower in max response: -7.57% for the first, -17.3% for the second.

Going from OCCCBr to COCCOCCO, the max response falls from 31% to -9.77%.

Compared with Cc1cc(O)ccc1Cl, Nc1ccc(Cl)cc1N is lower in max response: 25.2% for the first, -15.5% for the second.

Going from O=S(=O)(O)C(F)(F)C(F)(F)C(F)(F)C(F)(F)C(F)(F)C(F)(F)C(F)(F)C(F)(F)F to CC(=O)Nc1ccc(OC[C@](C)(O)C(=O)Nc2ccc([N+](=O)[O-])c(C(F)(F)F)c2)cc1, the max response rises from -9.5% to 0.149%.

First: Nc1c(Cl)c(Cl)c(Cl)c(Cl)c1Cl
Second: O=[N+]([O-])c1c(Cl)c(Cl)cc(Cl)c1Cl
The max response of the first is higher: 4.37% for the first, -14.2% for the second.

Going from CS(=O)(=O)c1ccc(C(=O)C2C(=O)CCCC2=O)c([N+](=O)[O-])c1 to Nc1ccc([N+](=O)[O-])cc1, the max response rises from -23.2% to -13.4%.

Going from COc1ccc(C(c2ccc(OC)cc2)C(Cl)(Cl)Cl)cc1 to O=C(Nc1ccccc1-c1ccc(Cl)cc1)c1cccnc1Cl, the max response rises from -11% to 10.9%.

First: CCOP(=O)(NC(C)C)Oc1ccc(SC)c(C)c1 (stereo not drawn)
Second: CCCCC(CC)COC(=O)c1ccccc1C(=O)OCC(CC)CCCC (stereo not drawn)
The max response of the first is higher: 14.8% for the first, 10.4% for the second.

Going from NC1=NC(=O)N2CC12 (stereo not drawn) to COc1nn(CSP(=S)(OC)OC)c(=O)s1, the max response rises from -4.05% to 14.2%.

First: CCCCCCCCc1ccc(O)cc1
Second: O=C(O)COc1ccccc1
The max response of the first is lower: -6.88% for the first, -2.31% for the second.

Compared with CO/C=C(/C(=O)OC)c1ccccc1Oc1cc(Oc2ccccc2C#N)ncn1, Nc1ccc(N=Nc2ccccc2)cc1 is lower in max response: 18.4% for the first, 11.9% for the second.

Compared with C=CCC1=C(C)C(OC(=O)C2C(C=C(C)C)C2(C)C)CC1=O (stereo not drawn), C=CC(=O)NCNC(=O)C=C is higher in max response: -9.3% for the first, 11% for the second.

Compound C1CCC(NC2CCCCC2)CC1 has a max response of 18.7%.

With CN(C)[C@@H]1C(=O)C(C(N)=O)=C(O)[C@@]2(O)C(=O)C3=C(O)c4c(O)cccc4[C@@](C)(O)[C@H]3[C@H](O)[C@@H]12 the max response was -4.72% and -5.37%.

In the case of CCCCCCCCCCCCCCCC[N+](C)(C)C, the Potency was 10 µM (active).
In the case of C=CCON=C(C[C@H]1O[C@@H]2O[C@]3(C)CC[C@@H]4[C@H](C)CC[C@@H]([C@H]1C)[C@@]24OO3)[C@H]1O[C@@H]2O[C@]3(C)CC[C@H]4[C@H](C)CC[C@@H]([C@@H]1C)[C@@]24OO3, the Potency was 0.0083 µM (active).
